Only some compounds are listed: those with a hit (about 10% of all), similar ones and a draw of the others.
FLuc inh-1: Photinus pyralis luciferase inhibition | P08659 | purified P. pyralis luciferase, luminescence, biochemical | Potency, µM (doses to about 115 µM), actives largely listed as inhibitors | hit rate 2.5% among 76,000; note: % is set by controls: 0 for no effect and ±100 for the full control effect; nearly all actives have a fitted effect of over 65% in size
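Purified P. pyralis luciferase (10nM final) in 50mM Tris acetate pH 7.5, 10mM Mg acetate, 0.01% Tween-20, 0.05% BSA with 10uM D-luciferin and 10uM ATP. Compounds titrated qHTS. Luminescence imaged on CCD.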
NIH3T3 tox: NIH 3T3 cell cytotoxicity | NIH 3T3 viability, CellTiter-Glo ATP luminescence, 48-72 h | Potency, µM (titrated, usually from 96.7 µM), without a hit: at the highest dose activity change, negative = cytotoxicity, actives largely listed as inhibitors | AID 1345082 | hit rate 4.3% among 94,000; note: % is set by controls: 0 for no effect and ±100 for the full control effect; nearly all actives have a fitted effect of over 55% in size
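Cytotoxicity is measured as loss of cellular ATP: NIH 3T3 cells (400/well) are exposed to compound for 48 or 72 hr at 37 °C, then CellTiter-Glo luminescence is imaged after 10 min at room temperature.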
GPT2 inhibitor: blocks human glutamate pyruvate transaminase 2; Q8TD30; Recombinant GPT2, coupled pyruvate oxidase/HRP Amplex Red fluorescence; Potency, µM (highest dose often 57.7 µM), for inactives: at the top dose activity change, negative = inhibition, usual class: inhibitors; hit rate 0.25% among 100,000; note: % is set by controls: 0 for no effect and ±100 for the full control effect; nearly all actives have a fitted effect of over 60% in size
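Fluorescence of coupled pyruvate oxidase/HRP/Amplex Red system (50uM Amplex, 30 min, dark) reports pyruvate formed by GPT2. Enzyme reaction: 10ng/uL GPT2, 2mM L-alanine, 250uM a-KG, 30 min room temperature, pH 7.5; 50uM AOA control.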
HEK cytotox: HEK 293 cell cytotoxicity. Potency, µM (highest dose often 115 µM), for the others: top-dose activity change, negative = cytotoxicity, most hits filed as inhibitors. HEK 293 viability, ATP luminescence (CellTiter-Glo), 48-72 h. hit rate 6.6% among 94,000; note: % is set by controls: 0 for no effect and ±100 for the full control effect; nearly all actives have a fitted effect of over 60% in size
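CellTiter-Glo luminescence (cellular ATP) was read after 48 or 72 hr of compound exposure at 37 degree Celsius. Cells were HEK 293 plated at 250 cells/well.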
hNpr1 antagonist: antagonists of human natriuretic peptide receptor Npr1; hit rate 1.6% among 76,000; P16066; Potency, µM (doses to about 46.3 µM), for the others: top-dose activity change, negative = inhibition, usual class: inhibitors; HEK293 hNpr1 GloSensor cGMP, ANP-stimulated luminescence; calls by dose curve; note: % is set by controls: 0 for no effect and ±100 for the full control effect; nearly all actives have a fitted effect of over 60% in size
Target sequence (P16066 whole entry, looked up): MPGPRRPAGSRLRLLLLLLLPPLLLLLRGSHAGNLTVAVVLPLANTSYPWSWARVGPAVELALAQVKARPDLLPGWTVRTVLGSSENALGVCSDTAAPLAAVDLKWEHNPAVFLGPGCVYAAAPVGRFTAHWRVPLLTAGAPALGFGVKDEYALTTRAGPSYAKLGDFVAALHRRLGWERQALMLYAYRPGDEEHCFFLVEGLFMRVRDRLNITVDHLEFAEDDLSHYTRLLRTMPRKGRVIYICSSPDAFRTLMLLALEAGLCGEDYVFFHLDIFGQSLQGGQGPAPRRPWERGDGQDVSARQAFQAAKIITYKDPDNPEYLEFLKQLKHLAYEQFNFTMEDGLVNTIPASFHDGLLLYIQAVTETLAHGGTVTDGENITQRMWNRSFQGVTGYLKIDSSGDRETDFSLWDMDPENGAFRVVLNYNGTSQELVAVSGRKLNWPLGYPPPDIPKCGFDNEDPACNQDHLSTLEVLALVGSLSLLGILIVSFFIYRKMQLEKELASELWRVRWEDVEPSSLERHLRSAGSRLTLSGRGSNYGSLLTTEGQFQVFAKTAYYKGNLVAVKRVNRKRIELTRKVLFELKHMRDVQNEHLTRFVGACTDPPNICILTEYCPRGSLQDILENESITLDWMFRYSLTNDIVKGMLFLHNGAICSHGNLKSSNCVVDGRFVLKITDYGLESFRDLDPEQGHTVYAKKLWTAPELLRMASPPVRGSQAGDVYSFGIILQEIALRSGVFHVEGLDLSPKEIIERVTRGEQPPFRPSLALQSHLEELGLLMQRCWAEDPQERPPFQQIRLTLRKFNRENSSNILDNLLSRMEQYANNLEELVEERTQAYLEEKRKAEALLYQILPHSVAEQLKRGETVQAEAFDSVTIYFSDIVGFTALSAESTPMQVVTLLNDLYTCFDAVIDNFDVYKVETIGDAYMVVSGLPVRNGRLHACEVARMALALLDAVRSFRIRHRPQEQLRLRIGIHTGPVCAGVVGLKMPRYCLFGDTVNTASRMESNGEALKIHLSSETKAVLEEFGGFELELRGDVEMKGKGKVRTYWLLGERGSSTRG
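HEK293 cells stably expressing human Npr1 and cGMP GloSensor pGS-40F, loaded 2 h with 2% GloSensor reagent, given compound 30 min at room temperature. Luminescence read before and 20 min after 0.1 nM hNppA.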
FLuc SDR -ATP: firefly luciferase binding stabilization, ATP absent; hit rate 7.8% among 1,300; Purified FLuc-C-HiBiT, Nano-Glo HiBiT luminescence, no ATP; shares compounds with FLuc inh-1; Potency, µM (top dose mostly 32.7 µM), without a hit: at the highest dose activation (signal gain), usual class: activators; note: nearly all actives have a fitted effect of over 55% in size
FLuc SDR ATP: stabilizes firefly luciferase with ATP present; purified FLuc-C-HiBiT + ATP, HiBiT complementation luminescence; shares compounds with FLuc inh-1; hit rate 8.7% among 1,300; Potency, µM (top dose mostly 32.7 µM), for inactives: at the highest dose activation (gain of signal), hits mostly activators; AID 1963319;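 note: signal reports ligand binding via conformational change of the enzyme rather than luciferase catalysis; % of control where 0% means no effect; nearly all actives have a fitted effect of over 55% in size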
FLuc inh-2: inhibitors of firefly luciferase enzymatic activity; shares compounds with FLuc inh-1; purified FLuc-C-HiBiT enzyme, luciferin luminescence; Potency, µM (doses to about 32.7 µM), for inactives: at the top dose activity change, negative = inhibition, most hits filed as inhibitors; hit rate 42% among 1,300; AID 1963320; note: % is set by controls: 0 for no effect and ±100 for the full control effect; nearly all actives have a fitted effect of over 70% in size
* marks the source's active call; other numbers are inactive results; [ ] = another dose, or the depositor's remark. Unless noted, calls come from the whole dose curve; as a rule, active = well fitted curve in the direction sought with a large enough effect; inconclusive = small, poorly fitted or top-dose-only effect, or another doubt; inactive = no such curve, though single readings can be large; an effect the other way counts as inactive or inconclusive. Potency is the fitted concentration of half-maximal effect.

Screening Cc1ccc(-c2cc3c(=O)n(CCNC(=O)c4nccc5ccccc45)ccn3n2)c(C)c1 returned FLuc inh-1 3.5µM*, NIH3T3 tox inconclusive, GPT2 inhibitor -1%, HEK cytotox 45µM*, hNpr1 antagonist -12%, FLuc SDR -ATP 23%, FLuc SDR ATP 16% and FLuc inh-2 8.8µM*.
For Cc1ccc(-n2ncc3c(N4CCC(C)CC4)ncnc32)cc1C the results were FLuc SDR -ATP 22%, FLuc SDR ATP inconclusive and FLuc inh-2 5µM*.
CC(=O)NCC(=O)N1CCCn2cc(-c3ccc4c(c3)OCO4)nc21 was read as FLuc inh-1 inactive, NIH3T3 tox -3%, GPT2 inhibitor -1%, HEK cytotox inconclusive and hNpr1 antagonist -9%.
For COCCNc1ncc(-c2cccc(NC(C)=O)c2)c2c1OCC2 the results were FLuc inh-1 6.3µM*, NIH3T3 tox inconclusive, GPT2 inhibitor 3%[88.5 µM], HEK cytotox inconclusive, hNpr1 antagonist inconclusive, FLuc SDR -ATP 24%[49.3 µM], FLuc SDR ATP inconclusive and FLuc inh-2 inconclusive.
`Cc1csc(NC(=O)c2nc3c(o2)CCN(Cc2cccc(F)c2)CC3)n1` gave FLuc inh-1 2.8µM*, NIH3T3 tox inconclusive, GPT2 inhibitor 0%[88.5 µM], HEK cytotox 50µM*, hNpr1 antagonist -25%[70.6 µM], FLuc SDR -ATP 31%[49.3 µM], FLuc SDR ATP inconclusive and FLuc inh-2 14µM*.
Screening CCN(CC1CCOCC1)C(=O)c1cccnc1SC/C=C/c1ccccc1 returned FLuc inh-1 11µM*, NIH3T3 tox -25%, GPT2 inhibitor inactive, HEK cytotox inconclusive, hNpr1 antagonist -5%, FLuc SDR -ATP 8%, FLuc SDR ATP 5% and FLuc inh-2 inconclusive.
`Fc1ccccc1Nc1nc(-c2ccccc2)no1` gave FLuc inh-1 0.4µM*, NIH3T3 tox inconclusive, GPT2 inhibitor inconclusive, HEK cytotox inconclusive, hNpr1 antagonist 4.5µM*, FLuc SDR -ATP inconclusive, FLuc SDR ATP inconclusive and FLuc inh-2 0.7µM*.
For O=C(c1ccc(C(F)(F)F)cc1)N1CCn2c(nn(-c3ccc(F)cc3F)c2=O)C1 the results were FLuc inh-1 inactive, NIH3T3 tox -15%, GPT2 inhibitor 2%, HEK cytotox inactive and hNpr1 antagonist -4%.
For O=C(Cc1ccc(N(Cc2ccc(F)cc2)C(=O)c2ccco2)cc1)NCc1ccc(F)cc1 the results were FLuc inh-1 inactive, NIH3T3 tox 40µM*, GPT2 inhibitor -32%, HEK cytotox 25µM* and hNpr1 antagonist -28%.
C[C@@H](NS(=O)(=O)c1ccc(Cl)cc1)c1onc(-c2ccc(F)cc2)c1C(=O)O was read as FLuc inh-1 inactive, NIH3T3 tox inactive, GPT2 inhibitor -7%[88.5 µM], HEK cytotox inactive and hNpr1 antagonist 5%[70.6 µM].

Assay outcomes: PubChem, National Center for Advancing Translational Sciences (NCATS)
